From PubChem BioAssay (NCATS)
Inconclusive results are not listed. The source made the active and inactive calls. Calls follow the shape of the dose curve; as a rule, active = well fitted cell-killing curve with a large enough effect; inconclusive = small, poorly fitted or top-dose-only effect, or effect the other way; inactive = flat fitted curve, though single readings scatter.

How the values were obtained:
Experiment in all cases: Primary qHTS to identify gynecologic anti-cancer compounds using libraries of approved drugs and bioactive compounds (AID 1345084); also: nearly all actives have a fitted effect of over 55% in size
C33A = conditions: Gynecologic cancer cell panel viability, ATPlite luminescence, 48 h; series mostly up to 57.5 µM
Method in brief: (§1)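 Measured: luminescence after ATPlite addition (15 min, RT). Exposure: 48 h, 37 C, 5% CO2.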

CAOV3 = conditions: Gynecologic cancer cell panel viability, ATPlite luminescence, 48 h; series mostly up to 57.5 µM
Method in brief: as §1

CASKI = conditions: Gynecologic cancer cell panel viability, ATPlite luminescence, 48 h; series mostly up to 57.5 µM
Method in brief: as §1

Es-2 = conditions: Gynecologic cancer cell panel viability, ATPlite luminescence, 48 h; series mostly up to 57.5 µM
Method in brief: as §1

HeLa = conditions: Gynecologic cancer cell panel viability, ATPlite luminescence, 48 h; series mostly up to 57.5 µM
Method in brief: as §1

Hek293T = conditions: Gynecologic cancer cell panel viability, ATPlite luminescence, 48 h, control line for the selectivity index; series mostly up to 57.5 µM
Method in brief: as §1

JEG-3 = conditions: Gynecologic cancer cell panel viability, ATPlite luminescence, 48 h; series mostly up to 57.5 µM
Method in brief: as §1

OV90 = conditions: Gynecologic cancer cell panel viability, ATPlite luminescence, 48 h; series mostly up to 57.5 µM
Method in brief: as §1

PA-1 = conditions: Gynecologic cancer cell panel viability, ATPlite luminescence, 48 h; series mostly up to 57.5 µM
Method in brief: as §1

Tov-21-G = conditions: Gynecologic cancer cell panel viability, ATPlite luminescence, 48 h; series mostly up to 57.5 µM
Method in brief: as §1

Tov112D = conditions: Gynecologic cancer cell panel viability, ATPlite luminescence, 48 h; series mostly up to 57.5 µM
Method in brief: as §1
% is scaled to controls: 0 for no effect and ±100 for the full control effect.

CC1CCC2(C(=O)O)CCC3(C)C(=CCC4C5(C)C[C@@H](O)[C@@H](O)C(C)(CO)C5CCC43C)C2C1(C)O (stereo partly drawn)
inactive: Potency (C33A) | Potency (CAOV3) | outcome (CASKI) | Potency (Es-2) | Potency (HeLa) | Potency (Hek293T) | Potency (JEG-3) | Potency (OV90) | Potency (PA-1) | Potency (Tov-21-G) | Potency (Tov112D)

CC1(C)CC[C@]2(C(=O)O)CC[C@]3(C)C(=CCC4[C@@]5(C)CC[C@H](O[C@H]6O[C@H](C(=O)O)[C@@H](O)[C@H](O[C@@H]7O[C@H](CO)[C@H](O)[C@H](O)[C@H]7O)[C@H]6O)C(C)(C)C5CC[C@]43C)[C@@H]2C1 (stereo partly drawn)
inactive: activity change, negative = cytotoxicity (C33A) 17.4% [at 11.6 µM] | activity change, negative = cytotoxicity (CAOV3) 23.8% [at 11.6 µM] | activity change, negative = cytotoxicity (CASKI) 10.6% [at 11.6 µM] | activity change, negative = cytotoxicity (Es-2) 0.636% [at 11.6 µM] | activity change, negative = cytotoxicity (HeLa) -3.8% [at 11.6 µM] | activity change, negative = cytotoxicity (Hek293T) 18.4% [at 11.6 µM] | activity change, negative = cytotoxicity (JEG-3) -1.28% [at 11.6 µM] | activity change, negative = cytotoxicity (OV90) -6.58% [at 11.6 µM] | activity change, negative = cytotoxicity (PA-1) 2% [at 11.6 µM] | activity change, negative = cytotoxicity (Tov-21-G) 6.29% [at 11.6 µM] | activity change, negative = cytotoxicity (Tov112D) -0.0817% [at 11.6 µM]

CC1=CC(=O)CC(C)(C)[C@@]1(O)/C=C/C(C)O[C@@H]1O[C@H](CO)[C@@H](O)[C@H](O)[C@H]1O (stereo partly drawn)
inactive: Potency (C33A) | Potency (CAOV3) | outcome (CASKI) | Potency (Es-2) | Potency (HeLa) | Potency (Hek293T) | Potency (JEG-3) | Potency (OV90) | Potency (PA-1) | Potency (Tov-21-G) | Potency (Tov112D)

O=C(O)/C=C/c1ccc(O[C@@H]2O[C@H](CO)[C@@H](O)[C@H](O)[C@H]2O)cc1
inactive: Potency (C33A) | Potency (CAOV3) | outcome (CASKI) | Potency (Es-2) | Potency (HeLa) | Potency (Hek293T) | Potency (JEG-3) | Potency (OV90) | Potency (PA-1) | Potency (Tov-21-G) | Potency (Tov112D)

CC1(C)C=Cc2c(ccc3c2N=C2C(C)(C)[C@@H]4C[C@]56CCCN5C(=O)[C@@]4(C[C@]23O)NC6=O)O1
inactive: Potency (C33A) | Potency (CAOV3) | outcome (CASKI) | Potency (Es-2) | Potency (HeLa) | Potency (Hek293T) | Potency (JEG-3) | Potency (OV90) | Potency (PA-1) | Potency (Tov-21-G) | Potency (Tov112D)

C/C=C(\C)C(=O)OC[C@H]1O[C@@H](O[C@H]2[C@@H](O[C@H]3O[C@H](CO)[C@@H](O)[C@H](O)[C@H]3O[C@@H]3O[C@H](CO)[C@@H](O)[C@H](O)[C@H]3O)O[C@H](COC(=O)/C(C)=C/C)[C@@H](O)[C@@H]2O)[C@H](O)[C@@H](O)[C@@H]1O
inactive: activity change, negative = cytotoxicity (C33A) 7.95% [at 11.6 µM] | activity change, negative = cytotoxicity (CAOV3) 13.6% [at 11.6 µM] | activity change, negative = cytotoxicity (CASKI) -6.51% [at 11.6 µM] | activity change, negative = cytotoxicity (Es-2) -0.184% [at 11.6 µM] | activity change, negative = cytotoxicity (HeLa) -3.59% [at 11.6 µM] | activity change, negative = cytotoxicity (Hek293T) 2.97% [at 11.6 µM] | activity change, negative = cytotoxicity (JEG-3) -0.345% [at 11.6 µM] | activity change, negative = cytotoxicity (OV90) 4.16% [at 11.6 µM] | activity change, negative = cytotoxicity (PA-1) 4.96% [at 11.6 µM] | activity change, negative = cytotoxicity (Tov-21-G) -10% [at 11.6 µM] | activity change, negative = cytotoxicity (Tov112D) -8.88% [at 11.6 µM]

CCOc1ncc(S(=O)(=O)N2CCN(CC)CC2)cc1-c1nc2c(CC)n(CCOC)nc2c(=O)[nH]1
inactive: Potency (C33A) | Potency (CAOV3) | outcome (CASKI) | Potency (Es-2) | Potency (HeLa) | Potency (Hek293T) | Potency (JEG-3) | Potency (OV90) | Potency (PA-1) | Potency (Tov-21-G) | Potency (Tov112D)

C=C1CCC2[C@@](C)(C(=O)O)CCC[C@@]2(C)[C@@H]1CCc1ccoc1 (stereo partly drawn)
inactive: Potency (C33A) | Potency (CAOV3) | outcome (CASKI) | Potency (Es-2) | Potency (HeLa) | Potency (Hek293T) | Potency (JEG-3) | Potency (OV90) | Potency (PA-1) | Potency (Tov-21-G) | Potency (Tov112D)

CC(CCc1ccc(O)cc1)O[C@@H]1O[C@H](CO[C@@H]2OC(CO)[C@H](O)[C@H]2O)[C@@H](O)[C@H](O)[C@H]1O (stereo partly drawn)
inactive: Potency (C33A) | Potency (CAOV3) | outcome (CASKI) | Potency (Es-2) | Potency (HeLa) | Potency (Hek293T) | Potency (JEG-3) | Potency (OV90) | Potency (PA-1) | Potency (Tov-21-G) | Potency (Tov112D)

C/C=C(/C)C(=O)OC1C(OC(C)=O)C23C(O)OC4(CCC5C6(C)CCC(OC7OC(C(=O)O)C(O)C(OC8OC(CO)C(O)C(O)C8OC8OC(C)C(O)C(O)C8OC8OCC(O)C(O)C8O)C7OC7OC(CO)C(O)C(O)C7O)C(C)(C)C6CCC5(C)C4(C)CC2OC(C)=O)C3CC1(C)C (stereo not drawn)
inactive: activity change, negative = cytotoxicity (C33A) 8.72% [at 6.55 µM] | activity change, negative = cytotoxicity (CAOV3) 8.69% [at 6.55 µM] | activity change, negative = cytotoxicity (CASKI) 1.53% [at 6.55 µM] | activity change, negative = cytotoxicity (Es-2) 1.17% [at 6.55 µM] | activity change, negative = cytotoxicity (HeLa) -3.79% [at 6.55 µM] | activity change, negative = cytotoxicity (Hek293T) -2.54% [at 6.55 µM] | activity change, negative = cytotoxicity (JEG-3) 2.12% [at 6.55 µM] | activity change, negative = cytotoxicity (OV90) 3.74% [at 6.55 µM] | activity change, negative = cytotoxicity (PA-1) -0.0173% [at 6.55 µM] | activity change, negative = cytotoxicity (Tov-21-G) -4.78% [at 6.55 µM] | activity change, negative = cytotoxicity (Tov112D) 1.18% [at 6.55 µM]

CCCCNc1nc(N)c2[nH]c(=O)n(Cc3ccc(OCCN(C)C)nc3)c2n1
inactive: Potency (C33A) | Potency (CAOV3) | outcome (CASKI) | Potency (Es-2) | Potency (HeLa) | Potency (Hek293T) | Potency (JEG-3) | Potency (OV90) | Potency (PA-1) | Potency (Tov-21-G) | Potency (Tov112D)

C[C@@H]1O[C@@H](O[C@H]2[C@@H]3C=CO[C@@H](O[C@@H]4O[C@H](CO)[C@@H](O)[C@H](O)[C@H]4O)[C@@H]3[C@@]3(CO)O[C@@H]23)[C@H](O)[C@H](OC(=O)/C=C/c2ccc(O)c(O)c2)[C@H]1O
inactive: Potency (C33A) | Potency (CAOV3) | outcome (CASKI) | Potency (Es-2) | Potency (HeLa) | Potency (Hek293T) | Potency (JEG-3) | Potency (OV90) | Potency (PA-1) | Potency (Tov-21-G)

C[C@@H]1O[C@@H](O[C@H]2[C@H](O)[C@@H](O)[C@H](OC(=O)[C@]34CCC(C)(C)C[C@H]3C3=CCC5[C@@]6(C)CC[C@H](O[C@@H]7O[C@H](C(=O)O)[C@@H](O)[C@H](O)[C@H]7O)C(C)(C)C6CC[C@@]5(C)[C@]3(C)CC4)O[C@@H]2CO)[C@H](O)[C@H](O)[C@H]1O (stereo partly drawn)
inactive: activity change, negative = cytotoxicity (C33A) -8.12% [at 11.6 µM] | activity change, negative = cytotoxicity (CAOV3) -25.2% [at 11.6 µM] | activity change, negative = cytotoxicity (CASKI) 5.01% [at 11.6 µM] | activity change, negative = cytotoxicity (Es-2) -1.51% [at 11.6 µM] | activity change, negative = cytotoxicity (HeLa) -21.7% [at 11.6 µM] | activity change, negative = cytotoxicity (Hek293T) 10.3% [at 11.6 µM] | activity change, negative = cytotoxicity (JEG-3) -2.05% [at 11.6 µM] | activity change, negative = cytotoxicity (OV90) -2.03% [at 11.6 µM] | activity change, negative = cytotoxicity (PA-1) -21.3% [at 11.6 µM] | activity change, negative = cytotoxicity (Tov-21-G) -3.13% [at 11.6 µM] | activity change, negative = cytotoxicity (Tov112D) -16.2% [at 11.6 µM]

Cc1ccc(COC(=O)N2CC[C@@H](CNc3ncccn3)[C@@H](F)C2)cc1
inactive: Potency (C33A) | Potency (CAOV3) | outcome (CASKI) | Potency (Es-2) | Potency (HeLa) | Potency (Hek293T) | Potency (JEG-3) | Potency (OV90) | Potency (PA-1) | Potency (Tov-21-G) | Potency (Tov112D)
